This is an account of results in the antibiotic and cytotoxicity screens of Wong et al. (2023).

Each structure is given as a SMILES string. Screen size: about 39,000 compounds; about 3,300 (8.5%) were called active. This excerpt belongs to a sample that is enriched for actives.

This assay deals with HepG2. Briefly: cytotoxicity call (relative viability < 0.9). As to conditions: 10 µM.
For the compound `O=C(O)CCCN1C(=O)CSC1=S`, the cytotoxicity call was “inactive”.
The entry for `NC(Cc1ccc(O)c(O)c1)C(=O)O` (stereo unspecified) is “active”.
The entry for `NC1=CC(=O)c2ccccc2C1=O` is “inactive”.
In the case of `CC(C)N1CCN(c2ccc(OCC3COC(Cn4cncn4)(c4ccc(Cl)cc4Cl)O3)cc2)CC1` (stereo unspecified), the cytotoxicity call is “inactive”.
The same measure for `Cc1noc(C)c1S(=O)(=O)N(C)C[C@@H]1OCCCC[C@@H](C)Oc2ccc(NC(=O)Nc3cccc4ccccc34)cc2C(=O)N([C@H](C)CO)C[C@@H]1C`: “inactive”; for `CO[C@@H]1CN(C)C(=O)c2ccc(NS(C)(=O)=O)cc2OC[C@@H](C)N(C(=O)C2CCCCC2)C[C@H]1C`: “inactive”; for `C[C@@H]1CN([C@H](C)CO)C(=O)c2cc(NC(=O)Cc3ccccc3)ccc2O[C@H]1CN(C)Cc1ccc(Oc2ccccc2)cc1`: “active”.
With `COc1ccc(S(=O)(=O)Nc2ccc3c(c2)C(=O)N([C@H](C)CO)C[C@H](C)[C@@H](CN(C)C(=O)CCC(F)(F)F)OCCCC[C@H](C)O3)cc1`, the cytotoxicity call is “inactive”.
Consider `CN(C)CCN(Cc1ccc(Cl)cc1)c1ccccn1.Cl`, for which the cytotoxicity call was “inactive”.
The same measure for `O=C(C[C@H]1CC[C@@H]2[C@H](COC[C@@H](O)CN2S(=O)(=O)c2ccc(Cl)cc2)O1)NCCN1CCCC1`: “inactive”; for `C[C@@H]1CCCCO[C@H](CN(C)Cc2ccc(C(=O)O)cc2)[C@@H](C)CN([C@H](C)CO)C(=O)c2cc(NS(=O)(=O)c3ccccc3)ccc2O1`: “inactive”; for `COc1ccccc1NC(=O)N(C)C[C@@H]1Oc2ncc(C#CCN(C)C)cc2C(=O)N([C@@H](C)CO)C[C@H]1C`: “active”.
For `Cc1ccc(-c2ccc3c(c2)O[C@@H](CN(C)C(=O)CN(C)C)[C@H](C)CN([C@@H](C)CO)S3(=O)=O)cc1`, the cytotoxicity call was “inactive”.
The entry for `C[C@@H]1CN([C@@H](C)CO)C(=O)c2cc(NC(=O)Nc3ccc(C(F)(F)F)cc3)ccc2O[C@@H](C)CCCCO[C@H]1CN(C)S(=O)(=O)c1ccccc1` is “inactive”.
The same measure for `Cc1ccc(NC(=O)Nc2cc(C(F)(F)F)ccc2F)cc1Nc1ccc2c(c1)NC(=O)/C2=C\c1ccc[nH]1`: “active”.
As for `C[C@H]1CN([C@@H](C)CO)C(=O)Cc2cc(NS(=O)(=O)c3ccccc3)ccc2O[C@H]1CN(C)S(=O)(=O)c1cn(C)cn1`, the cytotoxicity call was “inactive”.
The entry for `Cc1noc(C)c1NC(=O)Nc1ccc2c(c1)C(=O)N([C@H](C)CO)C[C@H](C)[C@H](CN(C)S(=O)(=O)c1cccs1)OCCCC[C@@H](C)O2` is “inactive”.
The entry for `CN([C@@H](c1ccccc1)c1ccccn1)S(=O)(=O)c1cn(C)c(=O)n(C)c1=O` is “inactive”; for `C[C@H](CO)N1C[C@H](C)[C@H](CN(C)S(=O)(=O)c2ccc(Cl)cc2)Oc2ccc(NC(=O)c3ccncc3)cc2CC1=O` it is “inactive”.
